# Source: PubChem
# The list is not random: actives were taken first. Their share in the collection is about 0.92%.
# LmPK inhibitor: qHTS Assay for Inhibitors of Leishmania Mexicana Pyruvate Kinase (LmPK); AID 1721, 2009; Potency, µM (doses to about 57.5 µM), without a hit: at the top dose activity change, negative = inhibition, usual class: inhibitors; 290,000 compounds, 0.37% hits; purified LmPK, Kinase-Glo ATP luminescence, 1 h; further: potency means the concentration at half of the fitted maximal effect; on the % scale 0 is the no-effect control and ±100 the full control effect
# Target sequence (Q27686 whole entry, looked up): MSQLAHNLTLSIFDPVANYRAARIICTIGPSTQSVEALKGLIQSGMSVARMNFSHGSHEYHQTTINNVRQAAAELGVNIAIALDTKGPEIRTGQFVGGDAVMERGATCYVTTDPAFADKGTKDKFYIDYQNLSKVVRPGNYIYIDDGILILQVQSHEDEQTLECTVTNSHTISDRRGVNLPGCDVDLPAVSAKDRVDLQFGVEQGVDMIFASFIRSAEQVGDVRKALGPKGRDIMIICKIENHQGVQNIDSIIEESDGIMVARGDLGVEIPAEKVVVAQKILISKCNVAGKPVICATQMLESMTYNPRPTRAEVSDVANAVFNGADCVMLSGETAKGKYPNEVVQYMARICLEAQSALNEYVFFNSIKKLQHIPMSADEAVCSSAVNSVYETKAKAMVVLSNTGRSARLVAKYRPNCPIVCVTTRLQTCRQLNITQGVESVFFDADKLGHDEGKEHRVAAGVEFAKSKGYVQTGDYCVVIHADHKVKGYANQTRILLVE
#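 qHTS format; LmPK 0.1 nM; substrates PEP 0.5 mM and ADP 0.1 mM. One-hour room-temperature incubation, then coupled luciferase luminescence; 0.5 nM enzyme wells mark activation.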
# AMA1 RON2 block: qHTS for Inhibitors of AMA1-RON; Towards Development of Antimalarial Drug Lead: Primary Screen | Potency, µM (highest dose often 58.2 µM), inactives show top-dose activity change, negative = inhibition, usual class: inhibitors | Plasmodium falciparum AMA1 (3D7) - RON2 peptide interaction | 360,000 compounds, 0.2% hits | AlphaScreen AMA1-biotinylated RON2 peptide binding;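 further: potency means the concentration at half of the fitted maximal effect; 0% = vehicle wells and -100% = peptide control; nearly all actives have a fitted effect of over 45% in size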
#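 AMA1 (3D7) with his tag at 25 nM final met compounds first, then biotinylated RON2 peptide at 25 nM; detection used donor plus acceptor beads, 10 µg/mL apiece, read by AlphaScreen after 30 min at room temperature.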
# TbPYK inhibitor: qHTS of Trypanosoma Brucei Inhibitors; pyruvate kinase (Trypanosoma brucei), Q57TT1; TbPYK enzyme, Kinase-Glo Plus ATP luminescence, 45 min; Potency, µM (highest dose often 76.8 µM), without a hit: at the top dose activity, negative = inhibition, most hits filed as inhibitors; 410,000 compounds, 0.12% hits; AID 624173, 2012; further: potency means the concentration at half of the fitted maximal effect; on the % scale 0 is the no-effect control and ±100 the full control effect; nearly all actives have a fitted effect of over 50% in size
#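 Readout: single end-point luminescence (Kinase-Glo Plus, 10 min). Reaction conditions were TbPYK/substrate plus 130 uM ADP, 45 min at RT, pH 7.2 TEA buffer. No-enzyme wells served as controls, and data were normalized before concentration-response fitting.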
# NS1 function inh: qHTS Assay for Inhibitors of Influenza NS1 Protein Function | Potency, µM (top dose mostly 46.1 µM), for the others: top-dose activity, positive = more growth | 270,000 compounds, 0.4% hits; calls by dose curve; further: potency means the concentration at half of the fitted maximal effect; actives are rising curves; nearly all actives have a fitted effect of over 50% in size
#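 Growth recovery, yeast-based: influenza A NS1 expressed in S. cerevisiae causes slow growth, and suppressors are detected by OD600. The parent strain without NS1 is used as positive control.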
# RE007 growth inh: qHTS Assay for Inhibitors of the HIV-1 protein Vpr; Potency, µM (top dose mostly 92.2 µM), for inactives: top-dose activity change, negative = less growth, most hits filed as inhibitors; 360,000 compounds, 0.21% hits; AID 651644, 2012; S. pombe RE007 Vpr strain, BacTiter-Glo ATP luminescence, 24 h; active means well fitted falling curve with a large enough effect; inconclusive means small, poorly fitted or top-dose-only effect; inactive means no such curve, though single readings can be large or run the other way; further: potency means the concentration at half of the fitted maximal effect; on the % scale 0 is the no-effect control and ±100 the full control effect; nearly all actives have a fitted effect of over 50% in size
#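 Fission yeast strain RE007, carrying one chromosomally integrated HIV-1 vpr copy, was seeded at OD 0.01 in PMG+AL medium with 23 nL pinned compound. After 24 h at 30 °C and 99% humidity, viability was read by BacTiter-Glo luminescence.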
# LmPK inh confirm: Confirmation Assay for Inhibitors of Leishmania Mexicana Pyruvate Kinase (LmPK); shares compounds with LmPK inhibitor; purified LmPK, Kinase-Glo ATP luminescence, 1 h; Potency, µM (highest dose often 57.5 µM), without a hit: at the highest dose activity change, negative = inhibition, most hits filed as inhibitors; 150 compounds, 40% hits;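 active means compounds giving a full or partial concentration-response curve, as inhibitors or activators; inconclusive means weak, top-dose-only or unclear curve responses; inactive means no response at any tested dose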
# NS1 inh valid: Assay for Inhibitors of Influenza NS1 Protein Function: Hit Validation; shares compounds with NS1 function inh; influenza NS1 function cell assay, 15-point titration; activity change, negative = inhibition, % at 32.9 µM; 1,400 tested, under 10 active; calls by dose curve; further: 0% is about no effect
# PR8 titer: Assay for Inhibitors of Influenza NS1 Protein Function: Influenza virus replication assay in MDCK cells infected with virus A/PR/8/34 | AID 504647, 2011 | virus titer (log TCID50), log10 TCID50 at 5 µM | 95 compounds, 30% hits | MDCK infected influenza A/PR/8/34, virus titer TCID50; stronger effect = lower value | shares compounds with NS1 function inh; call rule not given here
# Active calls of the source: *; u = inconclusive; x = no result given. Unless noted, the call rests on the fitted dose curve; in most records, active means well fitted curve in the direction sought with a large enough effect; inconclusive means small, poorly fitted or top-dose-only effect, or another doubt; inactive means no such curve, though single readings can be large; an effect the other way counts as inactive or inconclusive.
SMILES,LmPK inhibitor,AMA1 RON2 block,TbPYK inhibitor,NS1 function inh,RE007 growth inh,LmPK inh confirm,others
Cc1cccc(C(=O)NC2CCN(C(=S)NCc3ccco3)CC2)c1,-8.4%,-20.7%,-3.8%,13.2%,-3.8%,-0.5%,
Fc1ccc(-c2nc3n(n2)Cc2ccccc2-3)cc1,3.55µM*,-8.3%,-10.6%,-9.8%,u,u,
CC1C/C(=N\NC(=S)NCc2ccccc2)CC(C)(C)C1 (stereo unspecified),11.1%,20.4%,-17.9%,u,-5.8%,x,NS1 inh valid=u
Cc1ccc(Oc2ccccc2/C=C2\SC(=O)N(C)C2=O)cc1,-4.5%,28.6%,-1.8%,-0.8%,-6.6%,-4.1%,
Cc1nn(C)cc1/C=N\NC(=O)c1csc2c1CCCC2,-8.2%,10.7%,-7.6%,u,7.6%,x,NS1 inh valid=1.7
O=C(O)CN(CC(=O)O)c1ccccc1,x,x,x,1.8%,x,x,
O=C(O)c1cc(=O)[nH]c(=S)[nH]1,x,x,x,0.0%,x,x,
CCOC(=O)C(C(C)=O)c1c(Br)c(O)c(O)c2c(C(=O)c3ccc(C)cc3)coc12 (stereo unspecified),5.62µM*,-26.5%,-17.9%,-60.2%,-6.8%,-7.3%,
CN(Cc1ccon1)Cc1cn(C)nc1-c1cccc(Cl)c1,12.6µM*,-15.6%,2.7%,-2.5%,-22.0%,-6.9%,
COc1cccc(-c2nc3ccccc3s2)c1,10µM*,31.5%,-18.8%,-10.1%,u,u,
O=C(CC1OCC2CCCN2C1=O)Nc1ccc([N+](=O)[O-])cc1 (stereo unspecified),1.2%,3.1%,2.8%,-52.2%,u,x,
CCOc1ccc(S(=O)(=O)NCCc2sc3nc(-c4ccc(F)cc4)nn3c2C)cc1,x,x,46.9%,x,x,x,
CCOCCCNC(=O)C(NC(=O)c1ccc(NC(C)=O)cc1)c1ccc(Cl)cc1 (stereo unspecified),6.0%,-21.2%,1.1%,0.4%,1.2%,x,
CCOc1ccc2nc(Cl)c(C3CC(c4ccco4)=NN3S(=O)(=O)c3ccccc3)cc2c1 (stereo unspecified),0.8%,-22.3%,-7.0%,10µM*,3.9%,x,NS1 inh valid=-19.5
Cc1cccc(C)c1NC(=O)CCS(=O)(=O)c1cccc2nonc12,13.9%,-9.5%,7.0%,u,3.3%,x,NS1 inh valid=5.0
O=C(O)c1cc(C2CC2)nn1-c1ccccc1,2.2%,1.8%,-1.9%,0.4%,0.9%,x,
CCOC(=O)c1cnn2c(N)c(C#N)nnc12,-1.1%,20.2%,-1.8%,5.01µM*,1.8%,x,NS1 inh valid=-14.8
CCCN(CCC)CCCNC(=O)c1cc2c(=O)n(C)c3ccccc3c2s1,x,x,-3.9%,x,x,x,
NC(=O)CSC1=Nc2ccccc2C2=NC(c3ccccc3)C(=O)N12 (stereo unspecified),7.7%,4.1%,-1.4%,x,1.8%,x,
CCc1n[nH]c(=S)n1/N=C/c1ccc2c(c1)OCO2,-14.1%,37.4%,u,13.8%,-0.7%,-0.9%,
CCOCCCNC(=O)C1CCN(C(=O)c2cc3sccc3n2C)CC1,x,x,-2.3%,x,x,x,
COC(=O)CSc1ccccc1C(=O)OC,-2.9%,8.7%,3.2%,0.5%,-4.9%,x,
Cc1ccc(/C=N/NC(=O)c2csc3c2CCCC3)cc1,-3.2%,-5.4%,3.0%,-12.2%,-2.3%,x,
O=C(c1ccccc1)n1c(=S)nc2ccccn21,4.47µM*,-20.1%,u,-13.5%,-26.2%,18.3µM*,
CN1CCc2cccc3c2C1Cc1ccc(O)c(O)c1-3 (stereo unspecified),3.16µM*,u,-3.0%,u,11.9%,0.8%,
SMILES,LmPK inhibitor,AMA1 RON2 block,TbPYK inhibitor,NS1 function inh,RE007 growth inh,LmPK inh confirm,others
CSc1ncnc2c1ncn2[C@@H]1O[C@@H](CO)[C@H](O)O[C@@H]1O,x,x,x,5.6%,x,x,
Cc1cccc(N/C=C/C(=O)c2ccc(Cl)cc2)c1,-1.1%,4.4%,-21.8%,-3.9%,9.7%,x,
COc1ccc(Nc2c3c(nc4ccc(NC(=O)c5cc(Cl)ccc5OC)cc24)CCCC3)cc1OC,x,x,4.2%,x,x,x,
COc1ccc(CCNC(=O)CCn2c(=O)c3ccccc3n(Cc3ccccc3F)c2=O)cc1OC,x,x,6.1%,x,x,x,
CCOc1ccc(NC(=O)CSc2oc(-c3ccco3)nc2S(=O)(=O)c2ccc(Cl)cc2)cc1,x,x,0.0%,x,x,x,
CCn1c(-c2ccccc2Cl)nn(CC(=O)Nc2ccc(OC)cc2)c1=S,-4.7%,-4.4%,0.4%,-5.6%,-8.9%,10.9%,
Cc1ccc(C(=O)N2c3ccccc3CC2C)o1 (stereo unspecified),6.31µM*,-28.1%,-19.4%,-7.5%,u,u,
c1ccc(C2=NNC(=NC3CC3)SC2)cc1,4.47µM*,26.5%,u,-4.9%,u,14.6µM*,
COc1ccc(N(C)S(=O)(=O)c2cccc(C(=O)N3CCN(S(=O)(=O)c4ccc(C)cc4)CC3)c2)cc1,-0.5%,-15.8%,3.4%,11.2µM*,11.3%,x,NS1 inh valid=3.8
CSC1=NCCN1C(=O)c1ccc2c(c1)OCO2,3.5%,-9.2%,-1.1%,u,7.7%,x,NS1 inh valid=-0.3
Cc1ccnc(N2C(=O)c3ccccc3C2=O)c1,-5.8%,-11.3%,-0.8%,1.2%,2.0%,-13.7%,
c1ccc2nc(-c3nc4ccccc4[nH]3)ccc2c1,4.47µM*,21.2%,u,-21.3%,u,9.19µM*,
Cc1ccc(-c2nnc(N(C)C(=O)c3cccnc3)s2)cc1,-1.0%,15.1%,-2.6%,-24.6%,-2.6%,-5.4%,
Cn1c(-c2ccc(Br)cc2)cnc1NCc1cccnc1,-2.9%,u,4.9%,6.9%,-4.0%,3.9%,
Cc1ccccc1C(=O)N1CCc2cc(-c3nc(NC(=O)Cc4ccc5c(c4)OCO5)sc3C)ccc21,0.8%,-7.9%,1.1%,u,-1.3%,x,NS1 inh valid=0.9
Cc1cc(C)c(NC(=O)CCN2C(=O)c3ccccc3Sc3ncccc32)c(C)c1,x,x,4.0%,x,x,x,
O=C1CC(N2CCC(O)CC2)C(=O)N1c1ccc(Br)cc1 (stereo unspecified),0.1%,9.6%,-5.9%,-185.2%,u,x,
Cc1cc(C)n2c(SCC(=O)Nc3ccccc3)nnc2n1,2.3%,7.4%,-4.9%,5.3%,7.7%,x,
Cc1ccccc1C(=O)OCc1cc(=O)n2nc(C3CCCCC3)sc2n1,x,x,-4.7%,x,x,x,
